Spn PMK inh: S. pneumoniae PMK inhibitors, primary screen, biochemical, mevalonate pathway, pilot trial included. purified PMK, PK/LDH-coupled NADH absorbance 340 nm. inhibition, % at 10 µM. actives 0.49% (n = 65,000);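 active = top-ranked compounds by inhibition in the single 10 µM screen, taking a fixed number of the strongest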;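 note: 0% = full reaction with DMSO carrier and 100% = background rate without enzyme reaction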
Spn DPM-DC inh: S. pneumoniae DPM-DC inhibitors, primary screen, biochemical, PK/LDH-coupled NADH fluorescence. diphosphomevalonate decarboxylase (Streptococcus pneumoniae D39). purified DPM-DC. calls only at 10 µM. actives 0.49% (n = 65,000);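 active = the 320 compounds with the highest percent inhibition in the single-dose primary screen, excluding strongly autofluorescent ones, cut at about 32% in these data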;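 note: kinetic rate of NADH fluorescence loss reporting ADP formed by the decarboxylase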
NADH enzymes: inhibitors of PK/LDH coupling enzymes, profiling panel, artefact control, biochemical, MLSMR library. actives 0.02% (n = 65,000). coupled PK/LDH NADH assays, four targets. IC50, µM (top dose mostly 10 µM), for the others: at the top dose inhibition;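 active = single-dose screening hits from any of four coupled enzyme assays that gave an IC50 when retested across doses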;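 note: the DPM-DC format reads NADH fluorescence rather than 340 nm absorbance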
A340 absorber: compound light absorbance at 340 nm, profiling panel, artefact control, biochemical, MLSMR library, data from PS, PMK, MK assays; compound absorbance at 340 nm, fold over control; fold change at 10 µM; 65,000 tested, under 10 active;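 active = at 10 µM dose, initial 340 nm absorbance at least 2 fold that of control wells; inactive = change under 2 fold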;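 note: initial absorbance extrapolated from kinetic A340 decline of NADH oxidation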
Fluor 339 460: intrinsic fluorescence of library compounds, ex339/em460 – biochemical, MLSMR library, data from DPM-DC assay, artefact control, profiling panel. fluorescence fold increase at 10 µM. actives 5.5% (n = 65,000). compound autofluorescence, ex339/em460 nm, NADH buffer; stronger effect = higher value; 1 = no-compound wells, NADH background. AID 709, 2007;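 active = at 10 µM, mean starting fluorescence two-fold or more over control wells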;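 note: signal is the first read of a kinetic run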
MK inhibit: S. pneumoniae MK inhibitors, primary screen, biochemical, PK/LDH-coupled NADH absorbance | mevalonate kinase [Streptococcus pneumoniae D39] | purified MK, PK/LDH-coupled NADH absorbance 340 nm | inhibition, % at 10 µM | actives 0.48% (n = 65,000);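 active = ranked among the strongest by inhibition in the single 10 µM screen, a fixed top-ranked set picked for dose follow-up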
* marks the source's active call; other numbers are inactive results; i = inactive; · = no result shown; + = active, no number; [ ] = dose if it differs, or a comment. Most compounds without a hit are left out; they make up all but 6.8% or so of the library.

SMILES	Spn PMK inh	Spn DPM-DC inh	NADH enzymes	A340 absorber	Fluor 339 460	MK inhibit
O=c1[nH]c2ccccc2nc1Cc1ccccc1	1.0	i	12.0%	1.04	1.6	13.0
CC1CN(S(=O)(=O)c2cccc(C(=O)OCC(=O)Nc3ccc4c(c3)OCO4)c2)CC(C)O1 (configuration not stated)	21.0	i	7.0%	1.01	1.02	0.0
CCOc1c(Br)cc(C2NS(=O)(=O)N=C3CCCCCN32)cc1OC (configuration not stated)	12.0	i	5.0%	1	1.06	2.0
CCOc1ccccc1Oc1coc2cc(OC(=O)c3ccco3)ccc2c1=O	0.0	i	6.0%	1.07	1.53	9.0
Cc1ccc(C)c(N2CCN(C(=O)CN(C)S(=O)(=O)c3cnc[nH]3)CC2)c1	2.0	i	1.0%	1.02	1.07	0.0
Cc1ccc2c(CC(=O)N3CCN(S(=O)(=O)c4ccc5c(c4)OCCO5)CC3)coc2c1	7.0	i	4.0%	1.01	1.12	4.0
CCCn1c(=N)c(C(=O)NCc2ccc3c(c2)OCO3)cc2c(=O)n3cccc(C)c3nc21	10.0	i	10.0%	1.05	2.11*	8.0
Cc1c(S(=O)(=O)Nc2cccc(Cl)c2)c(=O)n(C)c(=O)n1C	0.0	i	18.0%	1.07	0.99	55.0*
O=c1[nH]c2cc3c(cc2cc1CN(Cc1cccs1)Cc1nnnn1Cc1ccco1)OCCO3	6.0	i	11.0%	1	2.43*	5.0
Cc1ccc(-n2sc3ccccc3c2=O)cc1S(=O)(=O)N1CCCCC1	20.0	+	70.0%	1.08	1.19	100.0*
CN(C)CCCN1C(=O)C(=O)/C(=C(/O)c2ccc3c(c2)OCO3)C1c1ccccn1 (configuration not stated)	0.0	i	2.0%	1.16	1.07	6.0
COc1ccc2[nH]c(=O)c(CN(C(=O)c3ccncc3)C(C)C)cc2c1	11.0	i	5.0%	1.02	1.66	1.0
CCN(CC)S(=O)(=O)c1ccc(NC(=O)c2cccc3c2C(=O)N(CCOC)C3)cc1	18.0	+	9.0%	0.98	1.29	10.0
CC(C)OC(=O)CC(=O)CSc1nc2c(cc1C#N)CCC2	18.0	·	13.0%	1.04	3.69*	8.0
CC1CCCN(C(=O)c2cc3c(-c4ccc(Cl)cc4)nn(C)c3s2)C1 (configuration not stated)	0.0	i	4.0%	1.01	1.04	2.0
CCOC(=O)C1=C(N)OC2=C(C(=O)CCC2)C1c1cccnc1 (configuration not stated)	0.0	i	4.0%	1.03	1.12	12.0
Cc1nn(C)cc1CN(C)C(=O)c1cc2nc(-c3ccco3)cc(C(F)(F)F)n2n1	0.0	i	8.0%	1.06	2.74*	3.0
Cn1c(=O)c2[nH]c(Nc3ccccc3)nc2n(C)c1=O	0.0	i	1.0%	1.05	1.1	2.0
O=S(=O)(c1cccc(-c2cn3cccnc3n2)c1)N1CCOCC1	14.0	·	13.0%	1.09	3.77*	11.0
COC(=O)c1[nH]c2ccc(C)cc2c1NC(=O)CN1CCC(C)CC1	0.0	i	4.0%	0.99	1.83	9.0
N#CCCS(=O)(=O)c1nnnn1-c1ccccc1	15.0	i	6.0%	1.01	1.04	0.0
CCOc1ccc(C2/C(=C(/O)c3ccc(Cl)cc3)C(=O)C(=O)N2CCCN(C)C)cc1OC (configuration not stated)	3.0	i	5.0%	1	1.08	11.0
Cn1c2ccccc2c(=O)n2c(=O)c3ccccc3cc12	12.0	i	10.0%	1.06	2.38*	7.0
CC(=O)c1sc(N2C(=O)c3oc4ccccc4c(=O)c3C2c2ccc(C)o2)nc1C (configuration not stated)	3.0	i	4.0%	1.05	1.05	6.0
CC(=O)C1=C(O)C(=O)N(Cc2ccco2)C1c1ccc(F)cc1 (configuration not stated)	3.0	i	5.0%	1.03	1.04	11.0
SMILES	Spn PMK inh	Spn DPM-DC inh	NADH enzymes	A340 absorber	Fluor 339 460	MK inhibit
CCC(C)(C)NC(=O)CN(CC1CCCO1)C(=O)CCC(=O)Nc1nccs1 (configuration not stated)	10.0	i	5.0%	1.03	1.14	4.0
CC(=O)NCCCc1c[nH]c2ccc(Cl)cc12	3.0	i	2.0%	1.03	1.23	4.0
Cc1ccc(S(=O)(=O)c2cc3c(=O)n4ccccc4nc3n(CC3CCCO3)c2=N)cc1C (configuration not stated)	14.0	+[fluoresces]	3.0%	1	2.21*	3.0
CN(CC(=O)NCc1cccs1)S(=O)(=O)c1cccc2nsnc12	16.0	i	7.0%	1.05	1.06	4.0
CCOC(=O)N1CCC(NC(=O)c2cc(C(=O)NC3CCCC3)ccc2CO)CC1	9.0	i	2.0%	0.98	1.01	4.0
O=C(NCc1cccnc1)c1cc(S(=O)(=O)N2CCCCC2)ccc1Cl	4.0	i	5.0%	1.04	1.12	9.0
CC(=O)C(C)Oc1cc(C)cc2oc(=O)c(C)c(C)c12 (configuration not stated)	4.0	·	6.0%	1.09	3.65*	7.0
CC(=O)Nc1ccc2nc(-c3ccccn3)[nH]c2c1	12.0	·	8.0%	1.1	3.73*	4.0
Cc1c(NC(=O)c2ccc3c(c2)OCO3)cccc1-c1nc2ccccc2o1	11.0	i	5.0%	0.99	1.12	4.0
Cn1c(SCC(=O)NCc2ccco2)nc2ccccc2c1=O	25.0*	i	14.0%	1.01	1.07	16.0
COc1ccc2oc(=N)c(C(=O)Nc3ccccc3)cc2c1	11.0	i	7.0%	0.98	1.21	7.0
CC(C)CC(=O)Nc1ccc2oc(-c3ccncc3)nc2c1	16.0	·	11.0%	1.04	3.72*	6.0
CCCSc1nc(C)c(CC(=O)O)c(=O)[nH]1	10.0	i	3.0%	1	1.07	0.0
CC1CN(S(=O)(=O)c2cccc(-c3cn4cccnc4n3)c2)CC(C)O1 (configuration not stated)	4.0	·	5.0%	1.12	3.78*	5.0
COc1ccc(NC(=O)N(C2CCCCC2)C(C)c2cccnc2)c(OC)c1 (configuration not stated)	11.0	i	4.0%	1.01	1.07	0.0
Cc1cc(-c2ccccc2)nc2cc(C(N)=O)nn12	3.0	+	8.0%	1.01	2*	13.0
CS(=O)CSc1nc2c(cc1C#N)CCCC2 (configuration not stated)	9.0	i	5.0%	0.97	1.11	5.0
Cc1cccc2nc(C(F)(F)F)nc(=O)n12	11.0	i	5.0%	1.06	1.39	5.0
N#Cc1ccc(-c2cccnc2)nc1SCC(=O)Nc1sc2c(c1C#N)CCC2	47.0	i	45.0%	1.1	1.14	62.0*
O=c1c(-c2ccccc2)c(O)c2cccc3c2n1CCC3	66.0*	+	62.0%	1.08	1.38	43.0*
